Data taken from PubChem BioAssay AID1159580 (chemical genetic matrix, 2015).
The campaign covered roughly 5,500 compounds. About 2,000 (36%) were called active. Another 18% or so got no clear call; they are omitted. Rule as the data show it: active = normalized growth mostly below about 0.91 (no sharp cut-off); inconclusive = no clear call, values can overlap the other calls; inactive = mostly above about 0.92. Some of the results follow.

Assay: chemical genetic growth profiling, strain panel (AID 1159580);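 also: tested at 20 µM; growth read once vehicle control cultures reached saturation at 30 °C; 1 = growth at the plate median or of vehicle wells; lower values mean less growth of the strain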
Settings: S. cerevisiae deletion strains, growth OD
[1] = locus YAL040C, strain CLN3, stronger effect = lower value
[2] = locus YCL061C, strain MRC1 (second series), stronger effect = lower value
[3] = locus YDR363W, strain ESC2, stronger effect = lower value
[4] = locus YER002W, strain NOP16, stronger effect = lower value
[5] = locus YNL175C, strain NOP13, stronger effect = lower value
[6] = locus YNL197C, strain WHI3, stronger effect = lower value
[7] = locus YNL224C, strain SQS1, stronger effect = lower value
[8] = locus YOR083W, strain WHI5 (second series), stronger effect = lower value
[9] = locus YPL241C, strain CIN2, stronger effect = lower value
[10] = locus YGR078C, strain PAC10, stronger effect = lower value

Measured: normalized growth

COc1cc(C(O)CO)ccc1OS(=O)(=O)O (stereo not drawn)
inactive: [1] 0.981 | [2] 1 | [3] 0.994 | [4] 0.991 | locus YGR229C, strain SMI1, stronger effect = lower value 1.01 | [5] 0.998 | [6] 1 | [7] 1.01 | locus YNL322C, strain KRE1, stronger effect = lower value 1.01 | [8] 1.05 | [9] 0.996

C1COC(NC(C2CC2)C2CC2)=N1
inactive: [1] 1.01 | [2] 0.997 | [3] 1.01 | [4] 0.995 | [10] 0.997 | locus YMR307W, strain GAS1, stronger effect = lower value 0.956 | [5] 1.01 | [6] 0.997 | [7] 0.999 | [8] 1.01

CSc1nc(N)c2ncn([C@@H]3O[C@H](COP(=O)(O)OP(=O)(O)OP(=O)(O)O)[C@H](O)C3O)c2n1 (stereo partly drawn)
inactive: [1] 0.978 | locus YDR150W, strain NUM1, stronger effect = lower value 1.03 | [4] 0.998 | [10] 0.981 | locus YMR263W, strain SAP30, stronger effect = lower value 1 | locus YNL153C, strain GIM3, stronger effect = lower value 1.01 | [5] 0.986 | [6] 0.979 | [7] 0.967 | [8] 1 | [9] 1.01

COc1cc(Br)cc(C=Nc2ccc(Sc3ccccc3)nc2Sc2ccccc2)c1O
active: locus YHR030C, strain SLT2, stronger effect = lower value 0.489 | locus YLR113W, strain HOG1, stronger effect = lower value 0.746 | locus YPL256C, strain CLN2, stronger effect = lower value 0.794
inactive: locus YAR019C, strain CDC15, stronger effect = lower value 0.968 | locus YBL105C, strain PKC1, stronger effect = lower value 0.976 | locus YBR135W, strain CKS1, stronger effect = lower value 0.96 | locus YBR136W, strain MEC1, stronger effect = lower value 0.973 | locus YBR160W, strain CDC28, stronger effect = lower value 0.965 | locus YDL017W, strain CDC7, stronger effect = lower value 0.969 | locus YDL028C, strain MPS1, stronger effect = lower value 0.962 | locus YDL101C, strain DUN1, stronger effect = lower value 0.969 | locus YDL108W, strain KIN28, stronger effect = lower value 0.958 | locus YDL132W, strain cdc53, stronger effect = lower value 0.949 | locus YDL214C, strain PRR2, stronger effect = lower value 0.838 | locus YDR052C, strain DBF4, stronger effect = lower value 0.976 | locus YDR054C, strain cdc34, stronger effect = lower value 0.957 | locus YDR226W, strain ADK1, stronger effect = lower value 0.964 | locus YDR477W, strain SNF1, stronger effect = lower value 0.812 | locus YER123W, strain YCK3, stronger effect = lower value 0.831 | locus YER133W, strain GLC7, stronger effect = lower value 0.843 | locus YFL009W, strain cdc4, stronger effect = lower value 0.955 | locus YFL029C, strain CAK1, stronger effect = lower value 0.966 | locus YFR003C, strain YPI1, stronger effect = lower value 0.967 | locus YFR019W, strain FAB1, stronger effect = lower value 0.969 | locus YFR028C, strain CDC14, stronger effect = lower value 0.955 | locus YGR040W, strain KSS1, stronger effect = lower value 0.857 | locus YGR052W, strain FMP48, stronger effect = lower value 0.782 | locus YGR092W, strain DBF2, stronger effect = lower value 0.523 | locus YHR079C, strain IRE1, stronger effect = lower value 0.703 | locus YHR082C, strain KSP1, stronger effect = lower value 0.845 | locus YHR205W, strain SCH9, stronger effect = lower value 0.696 | locus YIL147C, strain SLN1, stronger effect = lower value 0.964 | locus YJL095W, strain BCK1, stronger effect = lower value 0.638 | locus YJL128C, strain PBS2, stronger effect = lower value 0.918 | locus YJL157C, strain FAR1, stronger effect = lower value 0.848 | locus YJR016C, strain ILV3, stronger effect = lower value 0.974 | locus YJR066W, strain TOR1 (second series), stronger effect = lower value 0.848 | locus YJR066W, strain TOR1, stronger effect = lower value 0.636 | locus YKL048C, strain ELM1, stronger effect = lower value 0.935 | locus YKL067W, strain YNK1, stronger effect = lower value 0.808 | locus YKL101W, strain HSL1, stronger effect = lower value 0.861 | locus YKL193C, strain SDS22, stronger effect = lower value 0.962 | locus YKL203C, strain TOR2, stronger effect = lower value 0.91 | locus YLR133W, strain CKI1, stronger effect = lower value 0.846 | locus YLR403W, strain SFP1, stronger effect = lower value 0.772 | locus YML070W, strain DAK1, stronger effect = lower value 0.888 | locus YMR001C, strain CDC5, stronger effect = lower value 0.951 | locus YMR205C, strain PFK2 (second series), stronger effect = lower value 0.843 | locus YMR277W, strain FCP1, stronger effect = lower value 0.959 | locus YNL006W, strain LST8, stronger effect = lower value 0.971 | locus YNL020C, strain ARK1, stronger effect = lower value 0.82 | locus YNL161W, strain CBK1, stronger effect = lower value 0.972 | locus YNL183C, strain NPR1, stronger effect = lower value 0.72 | locus YNL207W, strain RIO2, stronger effect = lower value 0.961 | locus YNL222W, strain SSU72, stronger effect = lower value 0.962 | locus YNL307C, strain MCK1 (second series), stronger effect = lower value 0.766 | locus YOL078W, strain AVO1, stronger effect = lower value 0.963 | locus YOL136C, strain PFK27, stronger effect = lower value 0.893 | locus YOR061W, strain CKA2, stronger effect = lower value 0.824 | locus YOR119C, strain RIO1, stronger effect = lower value 0.838 | locus YOR231W, strain MKK1, stronger effect = lower value 0.766 | locus YOR329C, strain SCD5, stronger effect = lower value 0.967 | locus YPL031C, strain PHO85, stronger effect = lower value 0.827 | locus YPL153C, strain RAD53, stronger effect = lower value 0.808 | locus YPL204W, strain HRR25, stronger effect = lower value 0.801 | locus YPL209C, strain IPL1, stronger effect = lower value 0.968 | locus YPR025C, strain CCL1, stronger effect = lower value 0.962 | locus YPR106W, strain ISR1, stronger effect = lower value 0.957 | locus YPR111W, strain DBF20, stronger effect = lower value 0.939 | strain NNK1, stronger effect = lower value 0.97 | strain TSCII, stronger effect = lower value 0.964
